# Reference: PubChem BioAssay (EPA / NIEHS)
# Results filed as inconclusive are left out. Calls of active or inactive are those of the source. Rule for the calls, unless noted: active = hit-call score of the fitted dose curve at least 0.9, where 1 is the maximum; inactive = score below 0.9.
# What was measured:
# [1] = UKN2_HCS_IMR90_neural_migration: University of Konstanz (UKN) Leist Lab Neural Crest Cell Migration Assay in human induced IMR90 Pluripotent Stem Cells (UKN2) (AID 2284204); conditions: actives raise or lower the signal
# Method in brief: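 iPSC-derived IMR90 neural crest cells on PLO/laminin/fibronectin were seeded around silicone stoppers; after stopper removal, migration in N2-S medium with EGF and FGF ran 24 h before 24 h chemical exposure. Calcein-AM/Hoechst high-content imaging; bidirectional fit versus DMSO.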
# [2] = Tanguay_ZF_120hpf_MUSC: Oregon State University Tanguay Lab 120 Hour Post-fertilization zebrafish Assay for Muscle Malformation (AID 2284401)
# Method in brief: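 Dechorionated Tropical 5D wild-type zebrafish embryos exposed statically from 6 to 120 hpf at 28C, one per well, in 0.64% DMSO. Muscle malformation scored present/absent by brightfield microscopy at 120 hpf, fitted against DMSO.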
# [3] = CCTE_Shafer_MEA_dev_firing_rate_mean: CCTE's Neural Network Formation Assay for Mean Firing Rate, Shafer Lab (AID 2284031);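 for AC50: curve fitted for loss of firing so AC50 reflects decreased mean firing rate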
# Method in brief: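 Rat primary cortical neurons were seeded on multielectrode arrays and treated from plating through day 12, with redosing at each feed. Spontaneous spiking was recorded four times; mean firing rate AUC was fitted downward against DMSO.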
# [4] = CCTE_Shafer_MEA_dev_per_burst_spike_percent: CCTE's Neural Network Formation Assay for Percent of Spikes in a Burst, Shafer Lab (AID 2284032);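 for AC50: fitted as a decrease in burst spike percentage below DMSO baseline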
# Method in brief: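 Rat primary cortical neurons on 16-electrode MEA wells, dosed from plating day 0 for 12 days with renewal on DIV 5 and 9; spikes-in-bursts percentage averaged over bursting electrodes, collapsed as AUC across days 5, 7, 9, 12; loss direction versus DMSO.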
# [5] = CCTE_Shafer_MEA_dev_burst_rate: CCTE's Neural Network Formation Assay for Burst Rate, Shafer Lab (AID 2284042);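 for AC50: potency for loss of burst rate below DMSO control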
# Method in brief: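 Exposure ran continuously over 12 days of network development in rat cortical cultures, with compound refreshed during full media changes on DIV 5 and 9. Single-electrode bursts per recording time, well-mean over active electrodes, trapezoidal AUC across days 5–12, fitted downward relative to DMSO.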
# [6] = CCTE_Shafer_MEA_dev_per_burst_interspike_interval: CCTE's Neural Network Formation Assay for Burst Interspike Interval, Shafer Lab (AID 2284044);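 note: mean spike spacing inside bursts as AUC over recordings on days 5 7 9 12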;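 for AC50: potency for a decrease of within-burst interspike interval below DMSO level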
# Method in brief: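 Neurons from rat cortex plated onto PEI-coated MEA wells with laminin […] at 1.5 x 10^5 cells/well, then treated from day 0. Media and compound fully replaced on DIV 5 and 9. Extracellular spontaneous firing recorded four times; interspike interval per burst summarised as AUC.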
# [7] = CCTE_Shafer_MEA_dev_burst_duration_mean: CCTE's Neural Network Formation Assay for Mean Burst Duration, Shafer Lab (AID 2284045);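 for AC50: curve fitted for loss meaning shorter burst duration than DMSO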
# Method in brief: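 Primary rat cortical neurons on PEI-coated 16-electrode MEA wells, exposed from plating through day 12 with compound renewed at DIV 5 and 9; spontaneous activity recorded days 5, 7, 9, 12. Well-mean burst duration collapsed as trapezoidal AUC, fitted for loss versus DMSO.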
# [8] = CCTE_Shafer_MEA_dev_interburst_interval_mean: CCTE's Neural Network Formation Assay for Mean Interburst Interval, Shafer Lab (AID 2284046);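 note: well-mean interburst interval of bursting electrodes as AUC over four recording days; curve fitted for decrease in interburst interval relative to DMSO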
# Method in brief: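 Primary rat cortical neurons on PEI-coated 48-well MEA plates (laminin added with cells at plating) (16 electrodes/well), exposed from plating day 0 with renewal at DIV 5 and 9. Mean inter-burst interval averaged over bursting electrodes, AUC across days 5, 7, 9, 12; DMSO baseline.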
# [9] = CCTE_Shafer_MEA_dev_inter_network_spike_interval_mean: CCTE's Neural Network Formation Assay for Mean Inter-network Spike Interval, Shafer Lab (AID 2284047)
# Method in brief: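 Mean time between consecutive network-spike peaks, recorded extracellularly (adaptive spike detection) on DIV 5, 7, 9 and 12, summarized as trapezoidal AUC. Rat cortical cultures on MEAs dosed continuously days 0–12, re-dosed at feeds; loss-of-signal fit relative to DMSO.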
# [10] = CCTE_Shafer_MEA_dev_network_spike_number: CCTE's Neural Network Formation Assay for Number of Network Spikes, Shafer Lab (AID 2284048);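 note: synchronized bursts across electrodes counted on days 5 7 9 12 and integrated as AUC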;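 for AC50: fit as a loss of signal meaning fewer network spikes than DMSO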
# Method in brief: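 Primary rat cortical neurons were seeded at 1.5 x 10^5 cells/well on PEI-coated 16-electrode MEA wells with laminin, exposed from plating day 0, compound renewed at DIV 5 and 9. Network spikes were recorded on days 5, 7, 9, 12 and summarized as trapezoidal AUC versus DMSO.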
# [11] = CCTE_Shafer_MEA_dev_spike_duration_mean: CCTE's Neural Network Formation Assay for Mean Spike Duration, Shafer Lab (AID 2284051);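 note: mean network spike duration pooled as area under curve over DIV 5 to 12 recordings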;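 for AC50: potency for a decrease in mean network spike duration versus DMSO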
# Method in brief: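 Spontaneous activity was recorded on days 5, 7, 9 and 12 from rat cortical cultures grown on microelectrode arrays and dosed continuously from day 0, with media and compound renewed after the DIV 5 and 9 recordings. Network-spike duration was collapsed by area under the curve.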
# [12] = CCTE_Shafer_MEA_dev_network_spike_duration_std: CCTE's Neural Network Formation Assay for Standard Deviation of Network Spike Duration, Shafer Lab (AID 2284052);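 note: hits are decreases in network spike duration SD versus DMSO vehicle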
# Method in brief: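 Network spike duration variability was collapsed across recordings on days 5, 7, 9 and 12 by trapezoidal area-under-curve and fitted downward against DMSO. Cultures were rat cortical neurons on PEI-coated MEA plates, dosed continuously from plating, refed with compound DIV 5/9.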
# [13] = CCTE_Shafer_MEA_dev_per_network_spike_spike_number_mean: CCTE's Neural Network Formation Assay for Mean Number of Spikes in a Network Spike, Shafer Lab (AID 2284053);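 for AC50: fitted as decrease in spikes per network spike relative to DMSO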
# Method in brief: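 Mean spike count within each network spike, taken in a 0.05 s window at its peak, was recorded on days 5, 7, 9 and 12 and integrated as trapezoidal area under the curve. Rat cortical cultures on MEA plates received continuous compound from day 0, refreshed at medium changes on DIV 5 and 9.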
# [14] = CCTE_Shafer_MEA_dev_per_network_spike_spike_percent: CCTE's Neural Network Formation Assay for Percent of Spikes in a Network Spike, Shafer Lab (AID 2284054)
# Method in brief: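 Primary rat cortical neurons on 16-electrode MEA wells (PEI-coated, laminin at plating), exposed from day 0 with renewal at DIV 5 and 9; spikes within 0.05 s of network-spike peaks over total spikes, AUC across days 5, 7, 9, 12.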
# [15] = CCTE_Shafer_MEA_dev_LDH: CCTE's Lactate Dehydrogenase Assay for Cytotoxicity in the Neural Network Formation Assay, Shafer Lab (AID 2284068; active = hit-call score of the fitted dose curve at least 0.9, where 1 is the maximum;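 note: exposure for twelve days from plating with re-dosing on DIV 5 and 9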)
# Method in brief: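 Primary rat cortical neurons were cultured on PEI-coated MEA plates and exposed from plating through day 12, with compound renewed at medium changes on DIV 5 and 9. LDH activity was read spectrophotometrically; loss of signal versus DMSO indicates reduced viability.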
# [16] = CCTE_Shafer_MEA_dev_mutual_information_norm: CCTE's Neural Network Formation Assay for Mutual Information Normalization, Shafer Lab (AID 2284091);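 for AC50: mutual information between electrodes summarised as area under curve across four recording days; potency is for a decrease in mutual information relative to DMSO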
# Method in brief: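 Rat cortical cultures, 48-well MEA, continuous exposure DIV 0–12 with full media/compound change DIV 5 and 9. Readout: inter-electrode mutual information, AxIS adaptive spike detection; AUC across DIV 5/7/9/12 recordings; DMSO baseline, negative fitting direction.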
# [17] = CCTE_Shafer_MEA_dev_correlation_coefficient_mean: CCTE's Neural Network Formation Assay for Mean Correlation Coefficient, Shafer Lab (AID 2284093);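 for AC50: well mean pairwise spike train correlation integrated as AUC over recording days 5 to 12; potency fitted for loss of correlation relative to DMSO vehicle wells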
# Method in brief: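 Primary rat cortical neurons on PEI-coated 48-well MEA plates (16 electrodes/well) were exposed from plating day 0 through DIV12, with compound renewed at DIV5 and 9. Pairwise spike correlations were averaged per well; trapezoidal AUC across DIV5, 7, 9, 12.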
# [18] = CCTE_Shafer_MEA_dev_active_electrodes_number: CCTE's Neural Network Formation Assay for Number of Active Electrodes, Shafer Lab (AID 2284040; active = hit-call score of the fitted dose curve at least 0.9, where 1 is the maximum;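 note: potency for loss of active electrodes versus DMSO so lower counts are hits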)
# Method in brief: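 Primary rat cortical neurons on 16-electrode MEA wells, exposed from day 0 through day 12 with compound renewed at DIV 5 and 9 feeds. Active electrodes (mean firing ≥5 spikes/min) counted at DIV 5, 7, 9, 12; trapezoidal AUC across days, loss-of-signal versus DMSO.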
# [19] = CCTE_Shafer_MEA_dev_bursting_electrodes_number: CCTE's Neural Network Formation Assay for Number of Bursting Electrodes, Shafer Lab (AID 2284043; active = hit-call score of the fitted dose curve at least 0.9, where 1 is the maximum;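 note: potency is for loss of bursting electrodes relative to DMSO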)
# Method in brief: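 Primary rat cortical neurons were cultured on PEI-coated 48-well MEA plates (16 electrodes/well) and exposed from plating through day 12, with compound renewed at feeds on DIV 5 and 9. Electrodes bursting ≥1 per 2 min were counted on DIV 5, 7, 9, 12; trapezoidal AUC taken.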
compound,measurement,setting,value
Clc1cc(Cl)c(-c2cc(Cl)c(Cl)c(Cl)c2Cl)cc1Cl,AC50,[1],5570 nM (active)
O=C(O)C(F)(F)C(F)(F)OC(F)(F)F,outcome,[2],inactive
O=C(O)C(F)(F)C(F)(F)C(F)(F)OC(F)(C(F)(F)F)C(F)(F)F,outcome,[2],inactive
CC(C)(C)C(=O)CC(=O)C(F)(F)C(F)(F)C(F)(F)F,outcome,[2],inactive
OCC(F)(F)C(F)(F)C(F)(F)C(F)(F)C(F)(F)C(F)(F)C(F)(F)C(F)(F)CO,outcome,[2],inactive
CN1CC=C(c2ccccc2)CC1,outcome,[1],inactive
C=CCN1CC[C@]23c4c5ccc(O)c4O[C@H]2C(=O)CC[C@@]3(O)[C@H]1C5,outcome,[3],inactive
same,outcome,[4],inactive
same,outcome,[5],inactive
same,outcome,[6],inactive
same,outcome,[7],inactive
same,outcome,[8],inactive
same,outcome,[9],inactive
same,outcome,[10],inactive
same,outcome,[11],inactive
same,outcome,[12],inactive
same,outcome,[13],inactive
same,outcome,[14],inactive
same,outcome,[15],inactive
same,outcome,[16],inactive
same,outcome,[17],inactive
FC(F)(F)C(F)(F)C(F)(F)C(F)(F)C(F)(F)C(F)(F)C(F)(F)C(F)(F)CCS,outcome,[2],inactive
O=C(O)C(F)(F)C(F)(F)C(F)(F)C(F)(F)C(F)(F)C(F)(F)C(F)(F)C(F)(F)C(F)(F)C(F)(F)C(F)(F)C(F)(F)F,outcome,[2],inactive
[CH3][Sn]([CH3])([CH3])[Cl],AC50,[1],7880 nM (active)
FC(F)(F)C(F)(F)C(F)(F)C(F)(F)CCI,outcome,[2],inactive
C=CC(=O)OCCC(F)(F)C(F)(F)C(F)(F)C(F)(F)C(F)(F)C(F)(F)C(F)(F)C(F)(F)F,outcome,[2],inactive
O=C(O)CCC(F)(F)C(F)(F)C(F)(F)F,outcome,[2],inactive
O=C(F)C1(F)C(F)(F)C(F)(F)C(F)(F)C(F)(F)C1(F)F,outcome,[2],inactive
FC(F)(F)C(F)(F)C(F)(F)CC1CO1 (stereo not given),outcome,[2],inactive
CC(C)CC(C)c1sccc1NC(=O)c1cn(C)nc1C(F)(F)F (stereo not given),AC50,[1],65600 nM (active)
OCC(F)(F)C(F)(F)C(F)(F)C(F)(F)C(F)(F)C(F)(F)CO,outcome,[2],inactive
O=C(O)C(F)(F)C(F)(F)F,outcome,[2],inactive
[CH3][Sn]([CH3])[CH3],AC50,[3],571 nM (active)
same,AC50,[4],1620 nM (active)
same,AC50,[18],212 nM (active)
same,AC50,[5],559 nM (active)
same,AC50,[19],245 nM (active)
same,AC50,[6],2330 nM (active)
same,AC50,[7],992 nM (active)
same,AC50,[8],2360 nM (active)
same,outcome,[9],inactive
same,AC50,[10],94.4 nM (active)
same,AC50,[11],151 nM (active)
same,AC50,[12],77.3 nM (active)
same,AC50,[13],222 nM (active)
same,AC50,[14],221 nM (active)
same,AC50,[15],174 nM (active)
same,AC50,[16],221 nM (active)
same,AC50,[17],222 nM (active)
C=CC(=O)OCC(F)(F)C(F)(F)C(F)(F)COC(=O)C=C,outcome,[2],inactive
COC(=O)CCC(F)(F)C(F)(F)C(F)(F)C(F)(F)F,outcome,[2],inactive
FC(F)(F)C(F)(F)C(F)(F)C(F)(F)C(F)(F)C(F)(F)I,outcome,[2],inactive
CN(C(=O)C(F)(F)C(F)(F)C(F)(F)F)[Si](C)(C)C,outcome,[2],inactive
O=C(O)C(F)(F)C(F)(F)C(F)(F)C(F)(F)C(=O)O,outcome,[2],inactive
FC(F)(F)C(F)(F)C(F)(F)C(F)(F)C(F)(F)C(F)(F)C(F)(F)CCI,outcome,[2],inactive
